Data from PubChem BioAssay (Tox21).
The source made the active and inactive calls. The call rests on the fitted dose curve; in most records, active means well fitted curve in the direction sought with a large enough effect in the repeat runs; inconclusive means weak or mixed curves; inactive means flat fitted curve, though single readings scatter.

Assay: qHTS assay to test for compound auto fluorescence at 590 nm (red) in HepG2 cell free culture (AID 720684)
Conditions: cell-free medium autofluorescence, red 540/590 nm; series mostly up to 91.3 µM
From the text: U.S. Tox21 Program National Center for Advancing Translational Sciences [NCATS] NIH Chemical Genomics Center [NCGC] U.S. Environmental Protection Agency [EPA] National Institutes of Environmental Health Sciences [NIEHS] National Toxicology Program [NTP] U.S. Food and Drug Administration [FDA] Tox21 Assay Overview: Compound auto fluorescence often interferes with screening of the compound library against various biological targets and signaling pathways. Some of these compounds may have fluorophoric properties. Such properties may interfere with the assay outputs resulting in false positives and/or negatives. To decrease such complications and ensure the compound activities are relevant in terms of biological response, the Tox21 10K compound library was screened for auto fluorescence. From the fluorophores used as reporter signals in our screening assays, the auto fluorescence equivalencies of compounds against three fluorophores have been evaluated: Triamterene, Fluorescein and Rose Bengal sodium for blue, green and red fluorescence, respectively. The fluorescence intensities were measured using Excitation/Emission wavelengths at 405/460nm, 485/535nm and 540/590nm for blue, green and red labels, respectively. This assay includes the red fluorescence data.
Tox21 Assay Protocol Summary: 5 uL of culture medium (MEM containing 10% FBS) per well was dispensed into black wall/clear bottom 1536-well plates using a Multidrop Combi Dispenser (ThermoFisher Scientific, Waltham, MA). After 23 nL compound or DMSO vehicle was transferred into assay plate by a pintool work station (Kalypsys, San Diego, CA), fluorescence intensities in the assay plates were measured by an Envision (PerkinElmer, Shelton, CT) plate reader using three labels for measuring blue, green and red fluorescence at […] 460, 535 and 590nm respectively.
On the % scale 0 is the no-effect control and ±100 the full control effect.

Row | SMILES | outcome | fluorescence, % of Rose Bengal
1 | NC(=O)c1ccccc1 | inactive | –
2 | O=C1C=CCCC1 | inactive | –
3 | CC(=O)c1cccnc1 | inactive | –
4 | CCCC1CCCC(=O)O1 (stereo not given) | inactive | –
5 | CCCCCO | inactive | –
6 | CS(C)=O | inactive | –
7 | O=c1[nH]nc(-c2ccc([N+](=O)[O-])o2)o1 | inactive | –
8 | CCCCCCCCCCCCSC#N | inactive | –
9 | Cc1ccc(NC(=O)c2ccc(CN3CCN(C)CC3)cc2)cc1Nc1nccc(-c2cccnc2)n1 | inactive | –
10 | O=C(Cl)c1ccc(F)c(Cl)c1 | inactive | –
11 | NC(=O)c1ccccc1C(N)=O | inactive | –
12 | CC(C)(C)N | inactive | –
13 | O=[N+]([O-])c1cccc(I)c1 | inactive | –
14 | CCOC(C)OCC | inactive | –
15 | Nc1ncnc2c1ncn2[C@@H]1O[C@H](CO)[C@@H](O)[C@H]1O | inactive | –
16 | OCCc1ccncc1 | inactive | –
17 | CCCCCCC/C=C/C=O | inactive | –
18 | c1ccc(CN(Cc2ccccc2)Cc2ccccc2)cc1 | inactive | –
19 | CCCCC(CC)COCCC#N (stereo not given) | inactive | –
20 | CCCC(=O)OCc1ccccc1 | inactive | –

Row | SMILES | outcome | fluorescence, % of Rose Bengal
21 | Cc1cc(C)n(CO)n1 | inactive | –
22 | Clc1cccc(C(c2ccc3nc[nH]c3c2)n2ccnc2)c1 (stereo not given) | inactive | –
23 | C/C(=C\C(C)CC(C)CC(C)C)C1CC(=O)OC1=O (stereo not given) | inactive | –
24 | CCc1ccc2c(c1)C(=O)c1ccccc1C2=O | inactive | –
25 | N#CCCCC(C#N)CCC#N (stereo not given) | inactive | –
26 | CC(C)(C)NCC(O)COc1ccc(NC(=O)NC2CCCCC2)cc1 (stereo not given) | inactive | –
27 | COC=O | – | -0.0589% [at 9.17 µM] (inactive)
28 | O=C(Cl)c1cc(Cl)cc(Cl)c1 | inactive | –
29 | CNc1ccccc1 | inactive | –
30 | CC[C@H](NC(C)C)[C@H](O)c1ccc(O)c2[nH]c(=O)ccc12 | inactive | –
31 | CC1=C(C)C(=O)C(CCCCC#CCCCC#CCO)=C(C)C1=O | inactive | –
32 | C=CC(=O)OCCCCCCCCCC | inactive | –
33 | O=C(O)c1cccnc1Nc1cccc(C(F)(F)F)c1 | inactive | –
34 | CC1(C)CC(O)CC(C)(C)N1[O] | inactive | –
35 | CC(CN=Cc1ccccc1O)N=Cc1ccccc1O (stereo not given) | inactive | –
36 | CCCOC(C)=O | inactive | –
37 | CCCCCCCCC(=O)OCC(C)OC(=O)CCCCCCCC (stereo not given) | inactive | –
38 | CCCCCCCCS | inactive | –
39 | CCOc1ccc(NC(C)=O)cc1N | inactive | –
40 | Clc1cc(Cl)c2c(c1)N=C1CCCCCN1C2 | inactive | –
